Source: PubChem BioAssay (National Center for Advancing Translational Sciences (NCATS))
KAT2A inh: qHTS Assay for Inhibitors of GCN5L2; AID 504327, 2011; 390,000 compounds, 0.21% hits; Potency, µM (series often up to 58.9 µM), inactives show at the top dose activity change, negative = inhibition, most hits filed as inhibitors; Histone acetyltransferase KAT2A (Homo sapiens), Q92830; GCN5L2 HAT assay, ThioGlo1 CoA-SH fluorescence
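Free CoA generated was detected with ThioGlo1 (50uM) fluorescence at Ex340nm/Em540nm, read immediately and after 20 min at room temperature. Enzyme, 20 nM in HEPES pH 7.5 buffer, saw compounds 15 min before adding 75uM H3(1-25) peptide and 70uM acetyl-CoA.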
TrxR1 substrate: qHTS Assay for Substrates of Mammalian Selenoprotein Thioredoxin Reductase 1 (TrxR1): qHTS; AID 588456, 2011; 390,000 compounds, 0.01% hits; Potency, µM (highest dose often 114 µM), without a hit: at the highest dose activity change, negative = substrate turnover; Thioredoxin reductase 1, cytoplasmic (Rattus norvegicus), O89049; purified TrxR1 substrate turnover, NADPH consumption readout; further: nearly all actives have a fitted effect of over 50% in size
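Rat TrxR1, dispensed at 90 nM, was prereduced with 400 uM NADPH (final) for 5 min at ~22 deg C, then incubated with compound 15 min before 400 uM selenite. A first-read NADPH fluorescence drop versus no-compound background flagged substrates.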
TrxR1 inh: qHTS Assay for Inhibitors of Mammalian Selenoprotein Thioredoxin Reductase 1 (TrxR1): qHTS. recombinant rTrxR1, NADPH fluorescence consumption, selenite substrate. 390,000 compounds, 1% hits. AID 588453, 2011. Potency, µM (series often up to 114 µM), without a hit: at the highest dose activity change, negative = inhibition, hits mostly inhibitors; further: nearly all actives have a fitted effect of over 65% in size
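Rat TrxR1 (90 nM in the dispensed reagent) was pre-reduced with 400 uM NADPH for 5 min at room temperature, then incubated with compound for 15 min. After 400 uM selenite was added, NADPH fluorescence (Ex 340/Em 450 nm) was followed for 8 min.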
Sfp inh: qHTS Assay for Inhibitors of Bacillus subtilis Sfp phosphopantetheinyl transferase (PPTase). 4'-phosphopantetheinyl transferase ffp (Bacillus subtilis), Q9F4F7. Potency, µM, for the others: largest response in the series, negative = inhibition, actives largely listed as inhibitors. Biochemical Sfp PPTase activity, qHTS. AID 1490, 2009. 310,000 compounds, 3.5% hits;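 further: the enzyme is Sfp with the accession as filed and its product quenches rhodamine fluorescence; 0% = enzyme reaction without inhibitor and -100% = no enzyme wells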
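Fluorescence-quenching assay with 15 nM Sfp, 5 uM rhodamine-CoA and 12.5 uM BHQ-2-labelled ybbR peptide in pH 7.6 Hepes/MgCl2 buffer. Enzyme was pre-incubated with compound for 15 min at room temperature. Rate was taken from the 30-min fluorescence change (525/598 nm).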
GLS inhibitor: qHTS for Inhibitors of Glutaminase (GLS) | Glutaminase kidney isoform, mitochondrial (Homo sapiens), O94925 | GLS enzymatic activity, qHTS titration | Potency, µM (doses to about 45.5 µM), inactives show at the highest dose activity change, negative = inhibition, hits mostly inhibitors | 410,000 compounds, 0.21% hits | AID 624170, 2012
Target sequence (O94925 whole entry, looked up, canonical isoform): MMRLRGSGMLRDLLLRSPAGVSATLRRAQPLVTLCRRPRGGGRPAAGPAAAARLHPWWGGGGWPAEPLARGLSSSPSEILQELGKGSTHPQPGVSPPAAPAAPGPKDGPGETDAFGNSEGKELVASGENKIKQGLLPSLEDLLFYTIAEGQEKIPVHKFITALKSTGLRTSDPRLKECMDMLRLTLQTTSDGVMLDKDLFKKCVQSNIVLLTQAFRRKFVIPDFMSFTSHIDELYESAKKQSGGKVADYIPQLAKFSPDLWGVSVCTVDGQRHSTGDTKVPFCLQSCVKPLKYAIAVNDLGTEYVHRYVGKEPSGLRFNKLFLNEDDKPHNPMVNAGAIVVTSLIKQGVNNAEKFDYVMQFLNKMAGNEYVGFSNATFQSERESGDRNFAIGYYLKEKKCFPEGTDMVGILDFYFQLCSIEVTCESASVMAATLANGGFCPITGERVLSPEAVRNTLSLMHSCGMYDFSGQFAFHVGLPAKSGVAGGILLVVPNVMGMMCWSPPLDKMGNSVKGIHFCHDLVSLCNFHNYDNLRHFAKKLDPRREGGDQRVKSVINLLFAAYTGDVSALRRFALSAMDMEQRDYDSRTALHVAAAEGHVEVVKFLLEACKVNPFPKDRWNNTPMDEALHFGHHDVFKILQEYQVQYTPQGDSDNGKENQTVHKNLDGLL
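Compounds were pin-transferred onto hKGA, after which L-glutamine (1 mM solution) and a detection mix of glutamate oxidase, HRP and Amplex Red were added. Initial and 30 min RT fluorescence reads were collected.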
VDR inhibitor: Inhibitors of the vitamin D receptor (VDR): qHTS; 400,000 compounds, 0.93% hits; AID 504847, 2011; VDR-SRC2-3 peptide fluorescence polarization, 2 h; Vitamin D3 receptor (Homo sapiens), P11473; Potency, µM, for inactives: max response, negative = inhibition, hits mostly inhibitors
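Inhibition of the VDR/SRC2-3 peptide interaction is quantified by fluorescence polarization. Compounds (23 nl, pintool) incubate with the reagents for 2 hours at ambient room temperature.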
Numbers without * were called inactive; ? = inconclusive; . = no result given; ! = not confirmed by another sample; [ ] = another dose, or the depositor's remark. The list is not random: actives were taken first. Their share in the collection is about 3.8%. The call rests on the fitted dose curve; in most records, active means well fitted curve in the direction sought with a large enough effect; inconclusive means small, poorly fitted or top-dose-only effect, or another doubt; inactive means no such curve, though single readings can be large; an effect the other way counts as inactive or inconclusive. Unless noted, on the % scale 0 is the no-effect control and ±100 the full control effect; potency means the concentration at half of the fitted maximal effect.

SMILES	KAT2A inh	TrxR1 substrate	TrxR1 inh	Sfp inh	GLS inhibitor	VDR inhibitor
S=c1[nH]c2ccccc2s1	20µM*	.	.	12%	-12%[99.4 µM]	35µM*
C[C@H]1C2=C3C(C[C@H]4C(=O)N(c5ccccc5)C(=O)[C@H]4[C@H]3[C@@]3(Cc4ccccc4)C(=NCCc4c[nH]c5ccccc45)OC(=O)N3C2=O)[C@H]2C(=O)N(c3ccccc3)C(=O)[C@H]21 (some centres not stated)	.	.	.	6%	.	.
COC(=O)C1C2C=CC3(CN(Cc4ccco4)C(=O)C13)O2 (configuration not stated)	-6%	4%[57.1 µM]	?	13µM*	-5%	14%
CCCSc1nc(O)c(C(c2ccc(OC)c(O)c2)c2c(O)nc(SCCC)n(C)c2=O)c(=O)n1C	-1%	9%[57.1 µM]	11µM*	?	12%	35µM*
COc1cc(C(=O)NNC(=S)Nc2ccc(S(N)(=O)=O)cc2)cc(OC)c1OC	1%	-10%[57.1 µM]	11%[57.1 µM]	13µM*	?	4%
CCCCC1(C)Cc2ccccc2C(=S)N1 (configuration not stated)	-5%	4%	4%	16%	1%	-13%
O=C1/C(=C/c2ccccc2O)SC(=S)N1Cc1cccnc1	-3%	0%	-29%	50µM*	7%	?
COCCN(C(=O)c1ccc(-c2ccc(Cl)cc2)o1)c1c(N)n(Cc2ccccc2)c(=O)[nH]c1=O	-5%	8%	-22%	.	3%	10%
CC[C@H]1C=C[C@@H](C(C(=O)OC)C(=O)OC)CN1C(C)=O	.	0%	8%	.	17%	79µM*
Cc1ccc(NC(=O)C2COc3ccccc3O2)cc1S(=O)(=O)N1CCCCC1 (configuration not stated)	-8%	-3%	25%	.	-3%	-13%
NC(=O)CSc1ncnc2c1cnn2Cc1ccccc1	?	-10%	-14%	7%	-8%	19%
CS(=O)(=O)Nc1ccc([N+](=O)[O-])cc1Oc1ccccc1	?	1%[57.1 µM]	?	56µM*!	12%	?
O=C(COc1ccc2ccc(=O)oc2c1)OCc1ccccc1	3%	12%	13%	2%	1%	-9%
CN=Cc1sc2ccccc2c1O	-6%	6%	20%	-2%	13%	-3%
O=C(CSCc1n[nH]c(=O)[nH]1)NCCOc1cccc(Oc2ccccc2)c1	1%	4%	19%	5%	-2%	5%
CCCCCCCCCCCCCCCC[n+]1cccc2ccccc21	6%	12%	33%	25µM*	?	-27%
Cc1nc(SCC(=O)c2ccccc2)c(C#N)c(-c2ccco2)c1C(=O)NCc1ccco1	-21%	15%	50µM*	22µM*	-4%	?
S=c1[nH]c(-c2ccccc2)cs1	-30%	-9%	-26%[57.1 µM]	79µM*	?	?
O=C(O)C1Nc2c(Cl)cc(Cl)cc2C2C=CCC12 (configuration not stated)	3.5µM*	4%	20µM*	?	7.9µM*	?
Cc1ccc(C2SCC(=O)N2Cc2cn3ccsc3n2)o1 (configuration not stated)	-27%	3%	?	56µM*	-3%	-13%
Fc1ccc(-c2csc3[n+]2CCS3)cc1	2%	1%	6%	25%	10%	-9%
COc1cc(C(=S)N2CCCC2)ccc1OS(=O)(=O)c1ccc(NC(C)=O)cc1	-3%	-5%	-4%	1%	15%	1%
c1ccc(CCn2nnnc2C(c2cccs2)N2CCN(Cc3ccc4c(c3)OCO4)CC2)cc1 (configuration not stated)	-18%	4%	21%	9%	2%	6%
Cc1cc(=O)[nH]c(N/N=C2/CCCC/C2=C\c2ccccc2)n1	-2%	-2%	40µM*	2%	-6%	-26%
CCOC(=O)CSc1nnc(-c2ccco2)n1-c1ccccc1	1%	-4%	?	35µM*	-4%	14%
SMILES	KAT2A inh	TrxR1 substrate	TrxR1 inh	Sfp inh	GLS inhibitor	VDR inhibitor
O=C1C(c2ccccc2)=[N+]([O-])c2ccccc21	-12%	-11%[57.1 µM]	18%[57.1 µM]	.	-10%	4µM*
Cc1ccc(S(=O)(=O)Nc2nc(C)c(NC(=O)Nc3ccc(Cl)cc3Cl)s2)cc1	-10%	-5%	-23%	35µM*	36%	-19%
O=C(CSc1nnc(CCc2ccccc2)n1-c1ccc(Cl)cc1)NCc1ccccc1	-2%	2%	13%	12%	-8%	-17%
Oc1c(C=NCc2ccncc2)sc2ccccc12	-18%	-5%	-13%	28µM*	8%	-9%
COC(=O)Nc1sc2c(c1C(N)=O)CCCCCC2	-9%	2%[57.1 µM]	0%[57.1 µM]	-84%	-13%	?
Cc1[nH]c(=O)[nH]c(=S)c1C(=O)Nc1ccc(Cl)c(Cl)c1	.	1%	17%	.	1.8µM*	5%
O=C(O)CC12CC3CC(C1)CC(n1ncc(NCc4ccccc4Cl)c(Cl)c1=O)(C3)C2	-6%	-5%	-3%	-17%	-13%	-10%
COc1ccc(CN2CCCN(C)CC2)c(OC)c1C	-6%	9%	21%	79µM*	3%	4%
COc1cc(/C=C2\SC(N)=NC2=O)cc(Cl)c1O	-20%	-12%	-10%	4%	42%	-3%
Nc1cccc(CN2CCCC2)c1	0%	-4%	7%	2%	3%	5%
CC(C)OC(=O)CC1C(=O)NCCN1C(=S)NC(=O)c1ccccc1 (configuration not stated)	4%	4%	-22%	18µM*	26%	-10%
